# Source: PubChem BioAssay AID1851 (National Center for Advancing Translational Sciences (NCATS), 2009)
# The whole screen tested about 16,000 compounds, of which about 2,600 (16%) were called active. Inconclusive results (about 20%) are left out. Calls follow the shape of the dose curve; as a rule, active = well fitted curve in the direction sought with a large enough effect; inconclusive = small, poorly fitted or top-dose-only effect, or effect the other way; inactive = no such curve, though single readings can be large or run the other way. Only a sample is shown.
# Target: Cytochrome P450 2D6 (Homo sapiens) (UniProt P10635)
# Sequence (P10635 whole entry, looked up): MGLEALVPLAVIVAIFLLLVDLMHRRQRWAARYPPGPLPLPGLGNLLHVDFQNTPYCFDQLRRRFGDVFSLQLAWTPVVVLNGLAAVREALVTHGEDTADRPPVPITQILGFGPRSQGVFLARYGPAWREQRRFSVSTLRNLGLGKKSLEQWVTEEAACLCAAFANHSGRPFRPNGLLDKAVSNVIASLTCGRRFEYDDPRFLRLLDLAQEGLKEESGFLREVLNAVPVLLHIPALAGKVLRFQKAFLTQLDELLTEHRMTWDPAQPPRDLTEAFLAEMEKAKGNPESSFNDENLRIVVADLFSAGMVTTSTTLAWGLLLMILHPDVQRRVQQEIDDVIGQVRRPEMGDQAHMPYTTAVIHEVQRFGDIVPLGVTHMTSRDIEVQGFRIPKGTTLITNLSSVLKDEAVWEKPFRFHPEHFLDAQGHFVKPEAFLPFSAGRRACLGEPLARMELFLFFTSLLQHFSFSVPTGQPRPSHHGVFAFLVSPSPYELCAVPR
# Experiment: Cytochrome panel assay with activity outcomes
# Conditions: recombinant CYP, pro-luciferin dealkylation, luminescence, p450-cyp2d6; series mostly up to 57.1 µM; activity, negative = inhibition: at the top concentration
# % is scaled to controls: 0 for no effect and ±100 for the full control effect.
SMILES,"activity, negative = inhibition",AC50
C[C@@H](C(=O)Nc1ccc2ccccc2c1)[C@@H]1C[C@@]1(C)[C@@H](NS(=O)(=O)c1ccc2ccccc2c1)c1ccccc1,-9.37% (inactive),–
CN(Cc1ccco1)c1ccnc(-c2ccoc2)n1,-15.5% (inactive),–
Cn1cnc([N+](=O)[O-])c1Sc1nc(N)nc2c1ncn2Cc1ccccc1,15.1% [at 11.4 µM] (inactive),–
CN1CCN(c2ncc3nc(-c4ccc(Cl)cc4)c(=O)n(CCC#N)c3n2)CC1,4.88% (inactive),–
Cc1cc(NCc2ccccn2)ccc1Br,-27.7% (inactive),–
COc1ccc2c(c1)C(=NN)c1cc(OC)ccc1-2,–,22.4 µM (active)
Cc1ccc(NCCC(=O)c2ccc(Cl)cc2)cc1C,-13% (inactive),–
Cc1cc(C)cc(C(=O)N(C)[C@H](Cc2ccc(-c3ccccc3)cc2)C(=O)N[C@@H](Cc2c[nH]c3ccccc23)C(=O)O)c1,-5.77% (inactive),–
COC(=O)C1C(O)=C(C=NCc2ccccc2)C(=O)CC1(C)C (centres undefined),3.16% (inactive),–
Cc1nc(SCC(=O)c2ccc(F)cc2)c([N+](=O)[O-])[nH]1,–,10 µM (active)
Cc1ccc(S(=O)(=O)N(CCCN2CCCC2=O)Cc2cc3c(C)ccc(C)c3[nH]c2=O)cc1,–,14.1 µM (active)
COc1ccc(-n2c(C)n[nH]c2=O)cc1,15.3% (inactive),–
Cc1nnc(-c2cnn(-c3ccccc3)c2N)n1Cc1ccccc1,1.53% (inactive),–
CCc1nc(N[C@H](C(=O)O)C(C)CC)c2oc3ccccc3c2n1 (some centres undefined),–,inactive
C=CCSc1nc2ccccc2c(=O)n1Cc1ccco1,-11.2% [at 11.4 µM] (inactive),–
CN(C)c1ncnc2ccc(-c3ccccc3C#N)cc12,-2.25% (inactive),–
C#CCCCO/N=C1/C[C@@H](O)[C@@H](O)[C@@H]2[C@@H]3C(=O)N(CC)C(=O)[C@H]3CC[C@H]12,14.7% [at 11.4 µM] (inactive),–
CCCOc1ccccc1C1CC(=O)NC(C)=C1C(=O)OCC(C)C (centres undefined),34.2% (inactive),–
Cc1noc(C)c1C(=O)N1CCC2(CC1)CN(c1ccccc1)C2,-7.99% (inactive),–
COC(=O)N1CCC2(CCCN(C(=O)Nc3ccc(OC)cc3)C2)CC1,2.1% (inactive),–
CN(C)C(=C(C#N)C#N)N1CCN(c2ccc(Cl)c(Cl)c2)CC1,–,1.12 µM (active)
COC(=O)CSc1ncc(OC)c(OC)n1,-7.49% (inactive),–
O=C(NCc1ccccc1)c1sc(=S)n2c1[nH]c(=O)c1ccccc12,-20.8% (inactive),–
O=C(O)c1cscc1Cc1cccs1,14.2% [at 11.4 µM] (inactive),–

SMILES,"activity, negative = inhibition",AC50
O=c1[nH]cc(CS(=O)(=O)Cc2c[nH]c(=O)[nH]c2=O)c(=O)[nH]1,-1.45% [at 11.4 µM] (inactive),–
CCCNC(=O)OC[C@H]1O[C@@H](CCO/N=C\[C@@H](NS(=O)(=O)c2ccc(C)cc2)[C@H](C)/C=C\CC(=O)OC)C=C[C@@H]1Oc1ccc(OC)cc1,-7.16% [at 11.4 µM] (inactive),–
O=C1CCCc2ccccc2N1Cc1cccc(Cl)c1,-28.2% (inactive),–
CC(C)(C)c1onc(OCP(=O)(O)O)c1C[C@@H](N)C(=O)O,-0.906% (inactive),–
O=C(c1cc(Cl)c(=O)n(Cc2ccc(Cl)cc2)c1)N1CCOCC1,–,inactive
C[C@@H]1/C=C\CC(=O)OC[C@H](C)C(=O)N[C@@H](C)C(=O)OC1,-1.56% [at 11.4 µM] (inactive),–
C[C@H]1[C@H](C)OC(=O)C[C@H](O)C[C@H](O)C[C@H](O)CC[C@H](O)[C@H](O)CC(=O)C[C@H](O)[C@H](C(=O)O)[C@H](O)C[C@H](O[C@@H]2O[C@@H](C)[C@H](O)[C@@H](N)[C@@H]2O)C=CC=CC=CC=CCCC=CC=C[C@@](C)(O)[C@H]1O,-1.84% [at 11.4 µM] (inactive),–
O=c1cc(CSc2ccccc2)[nH]c(=S)[nH]1,-1.57% (inactive),–
COc1ccc(NC(=O)C23CC4CC(C2)CC(n2cnc(Br)n2)(C4)C3)c(C)c1,24.7% (inactive),–
COc1ccc(OC)c(NC(=O)c2cc3n(n2)C(C(F)(F)F)CC(c2ccc4c(c2)OCO4)N3)c1 (centres undefined),14.3% (inactive),–
Cc1nc2cc(NC(=O)CSc3nc4c(C)cccc4cc3C#N)ccc2s1,-18.2% (inactive),–
Cc1ccc(C(=O)NC(=S)N2CC(C)OC(C)C2)cc1[N+](=O)[O-] (centres undefined),-2.21% (inactive),–
CCNc1ncc2nc(-c3ccc(F)cc3)c(=O)n(-c3ccccc3)c2n1,–,0.1 µM (active)
CC(=O)OC[C@@H]1O[C@@H](O/N=C2/C[C@@H](O)[C@@H](O)[C@@H]3[C@@H]4C(=O)N(Cc5ccc6c(c5)OCO6)C(=O)[C@H]4CC[C@H]23)[C@H](OC(C)=O)[C@H](OC(C)=O)[C@@H]1OC(C)=O,–,3.16 µM (active)
CCCCCCC/C=C\CCCCCCCCC(=O)O,-11% (inactive),–
N[C@]1(C(=O)O)CCc2cc(P(=O)(O)O)ccc21,12.2% (inactive),–
CCN1CCN(C(=S)c2ccc(Br)cc2)CC1,–,1 µM (active)
CCN1C(=O)[C@H]2[C@H]3[C@H](O)[C@H](O)C/C(=N/OC[C@@H](O)[C@H]4O[C@H]5OC(C)(C)O[C@H]5[C@@H]4O)[C@@H]3CC[C@@H]2C1=O,7.29% [at 11.4 µM] (inactive),–
CC(C)C(C(=O)O)N1C(=O)/C(=C/C=C/c2ccco2)SC1=S (centres undefined),8.03% (inactive),–
O=C(Nc1ccc(-n2nncc2-c2ccco2)cc1)c1ccc(F)cc1,–,1.12 µM (active)
COC(=O)c1ccc(Cl)c(NC(=O)c2ccc(-c3ccccc3)cc2)c1,-7.02% (inactive),–
COc1ccccc1COC(=O)Nc1c(C)nn(C)c1Cl,13.3% (inactive),–
CO[C@H]1COC(=O)[C@H](C)NC(=O)C/C=C\[C@@H](C)[C@H](OC)COC(=O)[C@@H](OCc2ccccc2)/C=C\[C@@H]1C,3.57% [at 11.4 µM] (inactive),–
CCNc1ncc2ncc(=O)n(C3CC3)c2n1,-4.43% (inactive),–

SMILES,"activity, negative = inhibition",AC50
O=S(=O)(c1ccccc1)c1cnn2c(C(F)(F)F)cc(-c3ccccc3)nc12,-7.85% (inactive),–
CN1CCN(c2ncc3nc(CCc4ccccc4)c(=O)n(Cc4ccc(F)cc4)c3n2)CC1,–,inactive
COc1cc(CC(=O)O)ccc1O,0.322% (inactive),–
COc1ccccc1-c1nccc(NCc2ccccc2)n1,–,3.98 µM (active)
COC(=O)[C@@H]1CC[C@H](C)[C@@H](c2ccc(C)cc2)N1C(=O)c1ccc(/C=N\OC[C@@H]2O[C@H](c3ccccc3)C=C[C@@H]2Oc2ccc(OC)cc2)cc1,3.42% [at 11.4 µM] (inactive),–
COc1ccc(Br)c2c1C[C@H](C(=O)O)CC2,7.4% [at 11.4 µM] (inactive),–
Cc1noc(C)c1-c1cncnc1NC1CC1,-5.38% (inactive),–
COc1ccc(COC(=O)N/N=C2/C[C@@H](O)[C@@H](O)[C@@H]3[C@@H]4C(=O)N(C(C)(C)C)C(=O)[C@H]4CC[C@@H]23)cc1,12.5% [at 11.4 µM] (inactive),–
CN(C)c1cc[n+](CC(=O)Nc2cc(C(F)(F)F)ccc2Cl)cc1,–,0.126 µM (active)
O=C(O)/C=C\C(=O)Nc1ccccn1,7.8% [at 11.4 µM] (inactive),–
COCCNc1ncnc2ccc(-c3cccc(NS(C)(=O)=O)c3)cc12,-1.19% (inactive),–
CCCC1c2c(ccc3ccccc23)Oc2ccc3ccccc3c21,4.73% [at 11.4 µM] (inactive),–
CC1(C)NC(=O)N(c2ccc([N+](=O)[O-])c(C(F)(F)F)c2)C1=O,-2.63% [at 25.6 µM] (inactive),–
CN1Cc2c(C(=O)OC(C)(C)C)ncn2-c2ccsc2C1=O,-3.58% (inactive),–
COc1ccc(C(=O)NNC(=O)CSc2nnc(COc3ccc4ccccc4c3)n2C)cc1,-0.0652% (inactive),–
O=C(Cc1ccccc1)NC(NCCc1ccccc1)C(Cl)(Cl)Cl (centres undefined),–,14.1 µM (active)
Nc1ccn([C@@H]2CC[C@H](CO)O2)c(=O)n1,0.962% [at 25.6 µM] (inactive),–
CCOc1ccc(N(CCC#N)S(=O)(=O)c2ccc(OC)cc2)cc1,-14.3% (inactive),–
Cc1cc(C(=O)Nc2c(C)n(C)n(-c3ccccc3)c2=O)c2ccccc2n1,6.28% (inactive),–
CCc1nnc(NC(=O)CCC(=O)N2CCN(c3ccccn3)CC2)s1,18.4% (inactive),–
O=C1c2ccccc2-c2n[nH]c3cccc1c23,–,0.398 µM (active)
CCOC(=S)NC(=O)c1sc2ccccc2c1Cl,-9.37% (inactive),–
COc1ccccc1-c1cc(N(C)Cc2ccco2)ncn1,–,12.6 µM (active)
Cc1nn(-c2ccccc2)c(-c2ccccc2)c1C(=O)O,-6.28% (inactive),–

SMILES,"activity, negative = inhibition",AC50
COC(=O)[C@@]1(Cc2ccc(OC)cc2)[C@H]2c3cc(C(=O)N(C)C)[nH]c3C[C@H]2CN1C(=O)c1ccccc1,-14.8% (inactive),–
CSc1nc(Oc2ccc(=O)[nH]n2)nc(N(C)C)n1,-21.1% (inactive),–
Cn1cccc1C(=O)N1CCC2(CC1)CN(Cc1ccc(C#N)cc1)C2,4.08% (inactive),–
CCCc1cc2c(=O)c(-c3ccc4c(c3)OCCO4)coc2cc1OC(=O)c1ccco1,-18.9% (inactive),–
CS(=O)(=O)N1CCC2(CC1)CN(c1ccccc1)C2,–,1.26 µM (active)
Nc1nc(-c2cccnc2)cc(-c2cc(-c3cccnc3)nc(N)n2)n1,-6.86% [at 11.4 µM] (inactive),–
Cc1nc(CN2CCCCC2)c(O)c(=O)[nH]1,-19.7% [at 11.4 µM] (inactive),–
CC(C)C(NC(=O)C12CC3CC(CC(C3)C1)C2)C(=O)NC1=NCCS1 (centres undefined),-10.7% (inactive),–
Cc1ccc2nc(SCC(=O)c3ccc4c(c3)OCO4)[nH]c2c1,–,4.47 µM (active)
CN(C)CC(CN(C)C)c1ccccn1,6.41% [at 11.4 µM] (inactive),–
O=C(O)[C@@H]1CCCN1,-2.04% [at 11.4 µM] (inactive),–
CCOC(=O)C(NC(=O)CC)(Nc1sc2c(c1C(=O)OC)CCN(C)C2)C(F)(F)F (centres undefined),-1.69% (inactive),–
Cc1ccc(C(=O)Nc2ccc(N3CCOCC3)nc2)cc1,-1.74% (inactive),–
COc1cccc(NC(=O)COC(=O)c2c3c(nc4ccccc24)CCC(C)C3)c1 (centres undefined),–,7.94 µM (active)
COc1cc(CNCCc2c[nH]c3ccccc23)ccc1OCc1ccccc1F,–,3.98 µM (active)
O=C(CCS(=O)(=O)c1cccs1)N1CCN(c2ccc(F)cc2)CC1,–,20 µM (active)
Fc1ccc2c(c1)C(c1ccncc1)=NNC(c1ccc(Cl)cc1)=N2,–,0.398 µM (active)
Cc1cccc(C)c1NC(=O)C(c1ccc(Cl)cc1Cl)N1CCCCC1 (centres undefined),–,10 µM (active)
O=C(CSc1nnc(-c2ccccc2)n1-c1ccccc1)c1cccs1,–,2.51 µM (active)
O=C(CCc1ccccc1)NNC(=S)NC(=O)c1ccccc1,-21.2% (inactive),–
Nc1nc(SCC(=O)O)[nH]c(=O)c1N,11% [at 11.4 µM] (inactive),–
COCCNc1nc(-c2cccc(NS(C)(=O)=O)c2)nc2ccccc12,-10.2% (inactive),–
